High-throughput results from PubChem.
The list is not random: actives were taken first. Their share in the collection is about 20%.
CHX counter = counter-screen for Shiga toxin inhibitors: cycloheximide protein synthesis inhibition | cell reporter, cycloheximide protein synthesis inhibition counterscreen | 300,000 compounds, 12% hits | max response, %; in the data active = max response mostly above about 13%, no sharp cut-off; inactive = mostly below about 14%; note: read at 38.3 µM for the half of the compounds with a filed dose; 0% is about no effect
Pf growth 48h = P. falciparum growth inhibition at 48 hours (one generation) | P. falciparum luciferase growth in erythrocytes, 48 h | Potency, µM (highest dose often 28.7 µM), inactives show at the top dose activity change, negative = inhibition, most hits filed as inhibitors | 310,000 compounds, 5.9% hits; note: potency is the fitted concentration of half-maximal effect; % is set by controls: 0 for no effect and ±100 for the full control effect
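Luciferase-expressing P. falciparum in infected erythrocytes (2% hematocrit, 0.1% parasitemia final) in RPMI 1640/0.5% Albumax were exposed to compound for 48 hours at 37 C, 5% CO2; growth read as luminescence.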
HCMV antiviral = inhibitors of human cytomegalovirus; HFF cells, HCMV-luciferase reporter, 72 h; stronger effect = lower value; activity change, negative = inhibition, % at 57.5 µM; 410,000 compounds, 4.5% hits; AID 1259415; in the data active = activity change below about -60%; inconclusive = no clear call, values can overlap the other calls; inactive = above about -39%; note: % is set by controls: 0 for no effect and ±100 for the full control effect
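Luciferase read-out from HCMV-luciferase-infected HFFs (MOI 1 PFU/cell) 72 h post infection at 37C; compounds added after 16 h cell attachment; activity normalized between buffer-only basal and Salinomycin (10uM) inhibitor controls.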
Pf growth 96h = P. falciparum growth inhibition at 96 hour, primary screen for plastid delayed-death inhibitors; P. falciparum luciferase reporter growth, 96 h; 320,000 compounds, 6.9% hits; Potency, µM (highest dose often 28.7 µM), without a hit: top-dose activity change, negative = inhibition, hits mostly inhibitors; note: potency is the fitted concentration of half-maximal effect; % is set by controls: 0 for no effect and ±100 for the full control effect
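Parasite growth measured via integrated firefly luciferase reporter in P. falciparum. Infected erythrocytes at 2% hematocrit, 0.05% parasitemia final were treated 96 hours at 37 C under 5% CO2, and luminescence was read.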
Shiga toxin inh = inhibitors of Shiga toxin in Vero cells; Vero cells, Shiga toxin protein synthesis inhibition reporter; 290,000 compounds, 9.2% hits; inhibition, % at 38.7 µM; in the data active = inhibition mostly above about 28%, no sharp cut-off; inactive = mostly below about 43%; note: 0% is about no effect
Starred values were filed as active, the others as inactive; i = inactive; ? = inconclusive; . = no result shown; [ ] = remark or other dose. Unless noted, calls come from the whole dose curve; as a rule, active = well fitted inhibition curve with a large enough effect; inconclusive = small, poorly fitted or top-dose-only effect, or another doubt; inactive = no such curve, though single readings can be large or run the other way.

SMILES	CHX counter	Pf growth 48h	HCMV antiviral	Pf growth 96h	Shiga toxin inh
Cc1ccc(C)c(S(=O)(=O)Nc2cc(SCC(=O)O)c(O)c3ccccc23)c1	13.7*	?	.	20.7%	-1.5
S=C(Nc1cccc(Cl)c1)NC1CCCCC1	12.0	?	-27.5	1.5%	69.3
O=C(NCc1ccccc1Cl)c1ccc(-c2ccccc2)cc1	22.3*	18.5%	-30.7	?	46.9*
CCOc1ccc(/C=N/NC(=S)Nc2c(C)cccc2C)cc1	9.7	.	?	2.62µM*	-4.7
O=C(O)CCC(=O)Nc1ccc(C(=O)OCC(=O)c2ccc(Cl)cc2)cc1	15.1*	87.6%	-15.5	0.4%	79.2
O=[N+]([O-])c1ccc(C(c2sc3nc(-c4ccco4)nn3c2O)N2CCN(c3cccc(Cl)c3)CC2)cc1 (stereo not given)	.	.	3.2	.	.
COc1ccc(-c2nc(Cn3c(SCc4ccc(C)cc4)nc4cccnc43)c(C)o2)cc1OC	.	.	-97.8*	.	.
CCCCCC(O)(c1ccc(OC)cc1)C(CN1CCOCC1)c1ccccc1 (stereo not given)	-3.4	1.65µM*	-60.6*	8.0%	-6.4
COc1ccc(C(=O)NC(=S)NNC(=O)c2ccc(NC(C)=O)cc2)cc1Br	10.3	-15.3%	-5.3	-3.2%	-7.0
O=C(Nc1ccccc1Cl)NC1CCCCCCC1	39.7*	31.6%	54.6	?	57.5*
Cc1ccc2cc(CN(CCCO)S(=O)(=O)c3cccc4nsnc34)c(=O)[nH]c2c1	4.7	.	51.0	4.15µM*	-6.2
CCC(C)(C)NC(=O)C(c1ccncc1)N(Cc1ccc(C)cc1)C(=O)c1csnn1 (stereo not given)	-3.0	-29.8%	-38.9	4.65µM*	10.9
COc1cccc(C(C(=O)NC2CCCC2)N(C(=O)c2ccco2)c2ccc(NC(C)=O)cc2)c1OC (stereo not given)	-4.7	1.04µM*	2.6	48.9%	9.8
Cc1ccc(NC(=O)c2c(NC(=O)c3ccc(F)cc3)sc3c2CCCC3)cc1C	.	.	21.1	.	.
CC(C)=CCC/C(C)=C/CNC(=O)C[C@H]1C[C@H](C(=O)N2CCCCC2)[C@@]2(CCc3ccccc3)c3[nH]c4ccc(Cl)cc4c3CCN2C1=O	.	.	3.7	.	.
O=C(COc1ccc(Cl)cc1)N1CCCCC1	34.4*	24.5%	7.3	.	52.0*
O=C(Oc1cccc2ccccc12)C1CC1	18.6	6.7%	29.6	-9.6%	8.0
C/C(CCN1CCCCc2nc(C)c(C)cc21)=N\O[C@H](C)c1cn([C@H](CO)Cc2ccccc2)nn1	-1.5	?	.	?	-18.8
O=C(N/N=C/c1ccco1)c1ccccc1OCc1ccc(Br)cc1	33.1*	2.1%	-26.3	13.1µM*	117.9*
C/C(=N\NC(=O)c1cc(C2CC2)nc2ccccc12)c1ccc(C)s1	-1.7	.	-4.0	?	-12.7
CCC(C)(C)NC(=O)C(c1ccccn1)N(C(=O)c1csnn1)c1ccc(C)c(C)c1 (stereo not given)	2.3	-8.8%	10.4	56.5%	24.6
O=C(CN1CCC(c2nc3ccccc3s2)CC1)N1CCCCC1	16.5	34.5%	-61.7*	9.8%	32.8
Cc1cccnc1NC(=S)NC(=O)/C=C/c1ccco1	70.5*	24.8%	44.8	.	152.1*
CC1=C(C(=O)OCC2CCCCC2)C(c2ccc(F)cc2F)CC(=O)N1 (stereo not given)	.	.	-104.9*	.	.
COc1ccccc1NC(=O)c1ccc2c(c1)nnn2C	1.5	-8.2%	23.6	?	27.1
SMILES	CHX counter	Pf growth 48h	HCMV antiviral	Pf growth 96h	Shiga toxin inh
COc1ccc(C(C(=O)NC2CCCC2)N(C(=O)c2ccoc2C)c2ccc(C)c(C)c2)cc1 (stereo not given)	14.8	?	-39.2	1.04µM*	-7.7
Cc1ccc(C(=O)NC2CCC(C)CC2)o1 (stereo not given)	.	-14.9%	22.4	58.0%	.
COc1ccccc1N=CC=C1OC(C)(C)C(C)(C)O1	10.2*	?	20.9	-26.0%	49.5
COc1ccc(S(=O)(=O)N2CCCCCC2)cc1NC(=O)CN1C(=O)NC(C)(c2ccccc2)C1=O (stereo not given)	.	9.28µM*	-2.8	4.15µM*	.
COc1ccc(S(=O)(=O)N2CCCCCC2)cc1N(C)S(=O)(=O)c1ccc(Cl)cc1	-1.7	?	-60.5*	?	-6.2
COCCCNC(=O)c1ccc(-n2c(-c3ccccc3)cc3c2CCCCC3)cc1	22.7*	.	?	.	103.4*
Cc1ccc2cc3cc(C(=O)N4CC(C)CC(C)C4)oc3nc2c1 (stereo not given)	27.2*	?	-23.7	.	40.7*
CCN1CCN(C(c2cccs2)C(C)NC(=S)NC2CCCCC2)CC1 (stereo not given)	-2.3	-7.2%	0.6	-12.1%	-3.5
FC(F)(F)c1cc(Cc2nc3ccccc3n2C(CCc2ccccc2)c2nc3ccccc3[nH]2)cc(C(F)(F)F)c1 (stereo not given)	.	.	-16.5	.	.
Cc1ccc(N=CC=C2OC(C)(C)C(C)(C)O2)c(C)c1	10.1	?	-30.2	19.7%	33.7
COC(=O)c1ccc(NC(=O)c2c(-c3ccccc3)c(-c3ccccc3)nn(C)c2=O)cc1	.	.	52.2	.	.
CCCN(CCC)CCNC(=O)c1cn(C)c(=O)c2c1c1ccccc1n2C	-1.6	22.4%	45.7	-7.9%	-6.9
CCCn1ccc2c(OCC(=O)Nc3ccc(C(F)(F)F)cc3)cccc2c1=O	.	.	-7.7	.	.
S=C(Nc1ccc(Br)cc1)NC1CCCCC1	51.5*	26.4%	-11.4	8.9%	67.2*
COc1ccc(C2SCC(=O)N2CCCN(C)C)cc1 (stereo not given)	-3.4	-9.9%	24.0	.	-11.2
N#Cc1ccccc1OCC(=O)Nc1ccc2c(c1)OCCO2	.	211.0%	-10.6	93.1%	.
CC1(C)CC(=O)C(C(O)c2cccc([N+](=O)[O-])c2)C(C)(C)N1 (stereo not given)	-6.1	?	25.4	?	9.2
Cc1nn(-c2ccccc2)c(=S)c2ccccc12	19.9*	-6.0%	-38.6	32.1%	60.1*
COc1ccc(C2C(C#N)=C(N)N(c3sc4c(c3C#N)CCCC4)C3=C2C(=O)CC(C)(C)C3)cc1 (stereo not given)	7.0	6.57µM*	.	.	15.5
CCC1CCCCN1S(=O)(=O)c1ccc(NC(=O)c2cc(=O)c3c(C)cc(C)cc3o2)cc1 (stereo not given)	.	.	-10.2	.	.
CCCN1C=CC(=CC=C(C#N)C#N)C=C1	21.5	171.7%	11.5	-25.5%	22.3
CC(=NNC1=NCCN1)c1cn(C2=NCCN2)nc1C	.	.	-36.6	.	.
Cc1ccsc1/C=N/NC(=O)c1nnn(-c2nonc2N)c1CSc1ccccc1	-5.8	28.9%	4.0	32.1%	-10.5
O=C(CC1C[C@H](C(=O)N2CCCCC2)[C@@]2(CCc3ccccc3)c3[nH]c4ccccc4c3CCN2C1=O)NCCCn1ccnc1 (stereo not given in full)	.	.	-6.9	.	.
COc1ccc(N(C(=O)c2ccco2)C(C(=O)NC2CCCCC2)c2ccccc2)cc1 (stereo not given)	.	.	-77.1*	.	.
SMILES	CHX counter	Pf growth 48h	HCMV antiviral	Pf growth 96h	Shiga toxin inh
CC(=O)c1ccc(N2CCN(C(=O)c3ccc4c(=O)n(-c5ccccc5)c(=O)[nH]c4c3)CC2)cc1	-1.9	10.4µM*	?	?	11.2
O=C(NNc1nc2ccccc2s1)c1ccc(F)cc1	43.6*	13.1µM*	-15.4	?	88.9*
Cc1c(C(=O)N(C)C)c2ccc(Cl)cc2n1O	-1.1	-7.1%	-34.4	-6.2%	4.4
O=C(COc1ccccc1Cl)Nc1ccc(OCc2cc(=O)n3ccsc3n2)cc1	.	.	6.0	.	.
Brc1ccc(-n2cccc2/C=N/n2cnnc2)cc1	-2.6	.	34.3	-10.3%	-1.9
Cc1cccc(C(=O)Nc2sc(C)c(-c3ccccc3)c2C#N)c1	40.7*	132.3%	13.0	114.0%	59.0*
CCOC(=O)N1CCC(Nc2nc3ccccc3nc2NS(=O)(=O)c2ccc(Cl)cc2)CC1	29.6*	-85.2%	16.1	.	95.5*
